The list is not random: actives were taken first. Their share in the collection is about 21%.
Pf growth 96h: inhibits malaria parasite growth, 96 h; 6.9% of 320,000 active; P. falciparum luciferase reporter growth, 96 h; Potency, µM (titrated, usually from 28.7 µM), for the others: at the top dose activity change, negative = inhibition, hits mostly inhibitors; note: potency is the fitted concentration of half-maximal effect; % is set by controls: 0 for no effect and ±100 for the full control effect
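Compounds incubated with erythrocytes infected by luciferase-expressing P. falciparum (2% hematocrit, 0.05% parasitemia final) for 96 hours, 37 C in 5% CO2. Growth inhibition scored as decreased luciferase luminescence.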
Pf growth 48h: P. falciparum growth inhibition at 48 hours (one generation); 5.9% of 310,000 active; P. falciparum luciferase growth in erythrocytes, 48 h; AID 504832; Potency, µM (highest dose often 28.7 µM), for inactives: at the top dose activity change, negative = inhibition, actives largely listed as inhibitors; note: potency is the fitted concentration of half-maximal effect; % is set by controls: 0 for no effect and ±100 for the full control effect
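Here the parasites carry a stable luciferase gene and grow inside erythrocytes in Albumax-based RPMI medium with compound for one erythrocytic cycle. Activity is scored as loss of luminescent signal.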
NS1 function inh: inhibitors of influenza NS1 protein function; Potency, µM (top dose mostly 46.1 µM), for the others: at the highest dose activity, positive = more growth; 0.4% of 270,000 active; calls by dose curve; note: potency is the fitted concentration of half-maximal effect; actives are rising curves; nearly all actives have a fitted effect of over 50% in size
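Read-out: OD600 growth recovery of NS1-expressing budding yeast. Cells grown overnight at 30C in -URA glucose medium, washed, resuspended and diluted 1:100 in 2% galactose assay medium, pH 6.0. Same strain lacking NS1 served as positive control.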
Shiga inhibitor: inhibitors of Shiga toxin in Vero cells; inhibition, % at 38.7 µM; Vero cells, Shiga toxin protein synthesis inhibition reporter; 9.2% of 290,000 active; in the data active = inhibition mostly above about 28%, no sharp cut-off; inactive = mostly below about 43%; note: 0% is about no effect
Sm TGR block: blocks Schistosoma mansoni thioredoxin glutathione reductase; purified TGR, DTNB reduction, TNB absorbance 405 nm; Potency, µM (series often up to 114 µM), without a hit: at the highest dose activity change, negative = inhibition, most hits filed as inhibitors; 3% of 360,000 active; AID 485364; note: potency is the fitted concentration of half-maximal effect; % is set by controls: 0 for no effect and ±100 for the full control effect; nearly all actives have a fitted effect of over 60% in size
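TGR 20 nM + NADPH 100 uM (dispensed conc.), cpd preinc 15 min RT; start with NADPH (500 uM addition) then DTNB (15 mM addition). Kinetic TNB absorbance, 405 nm filter. Four-parameter Hill fit across titration.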
Cycloheximide cs: counter-screen hit for Shiga toxin inhibitors, cycloheximide; cell reporter, cycloheximide protein synthesis inhibition counterscreen; max response, %; 12% of 300,000 active; AID 2314; in the data active = max response mostly above about 13%, no sharp cut-off; inactive = mostly below about 14%; note: read at 38.3 µM for the half of the compounds with a filed dose; 0% is about no effect
The depositor's hits bear a star; ? = inconclusive; . = no result given; [ ] = another dose, or the depositor's remark. Unless noted, calls come from the whole dose curve; as a rule, active = well fitted curve in the direction sought with a large enough effect; inconclusive = small, poorly fitted or top-dose-only effect, or another doubt; inactive = no such curve, though single readings can be large; an effect the other way counts as inactive or inconclusive.

SMILES	Pf growth 96h	Pf growth 48h	NS1 function inh	Shiga inhibitor	Sm TGR block	Cycloheximide cs
Cc1ccc(COC(=O)c2[nH]c3c(c2C)C(=O)CC(c2ccc(N(C)C)cc2)C3)cc1 (stereo unspecified)	.	.	.	.	3%	.
O=C(/C=C/c1ccco1)NCC(=O)N/N=C/c1ccc([N+](=O)[O-])cc1	-18%	-24%	.	2	8.9µM*	-2
O=C(CSc1n[nH]c(-c2ccccc2)n1)N1CCCC1	0%	53%	-7%	65*	1%	16
COCCCN1C(=O)C(=O)/C(=C(/O)c2ccc(S(=O)(=O)N3CCCCC3)cc2)C1c1ccc(O)cc1 (stereo unspecified)	?	17%	15%	-7	5%	-6
Cc1c2c(c(O)c3c(O)cccc13)C(=O)O[C@H]2C1C(N(C)C)C(O)=C(C(N)=O)C(=O)[C@H]1O (stereo partly specified)	.	.	.	11	.	-9
Clc1ccccc1OCCn1cnc2ccccc21	?	3%	-97%	72*	0%	31*
COc1ccc(-c2nn3c(-c4ccco4)nnc3s2)cc1OC	-3%	?	-36%	2	?	-1
Cc1ccc(N(C)S(=O)(=O)c2cccc(C(=O)NCCCN3CCCC3=O)c2)cc1	?	?	.	.	-18%	.
Cc1ccc(SCc2nn(C)c(Cl)c2C=O)cc1	-4%	66%	.	57*	3%	42*
COC(=O)C1CCN(C(=O)c2ccc3nccnc3c2)CC1	?	18%	-1%	-6	0%	5
CCCOc1ccc(C(=O)NCC(C)(C)N2CCOCC2)cc1	2%	-4%	.	-9	0%	-1
CCCN(C(=O)COC(=O)COc1c(C)cccc1C)c1c(N)n(Cc2ccccc2)c(=O)[nH]c1=O	7%	10%	.	.	-2%	.
CCOC(=O)Cc1csc(NC(=O)/C=C/c2cccc(Br)c2)n1	-24%	9.3µM*	.	21	2%	12
CC(C)(C)c1ccc(C(=O)Nc2ccc(NC(=O)c3ccc(Cl)c(Cl)c3)cc2)cc1	.	.	.	.	2%	.
O=C(C1CC1)N1CCN(C(c2ccccc2)c2ccccc2)CC1	.	?	-9%	-9	?	12
COc1cc(/C=N/O)cc(Cl)c1OC	30%	10%	3%	1	-20%	-2
O=C(Nc1cc(Cl)ccc1-n1cncn1)c1ccc([N+](=O)[O-])s1	?	?	-105%	-23	?	19*
CC(=O)Nc1ccc(SCC(Cc2ccccc2)N2CCN(CC(C)C)CCC2=O)cc1 (stereo unspecified)	.	.	.	-8	.	-3
CNC(=S)N/N=C/c1cn(CCOc2ccc(OC)cc2)c2ccccc12	5.9µM*	?	?	2	-3%	10
O=C(Nc1cccc([N+](=O)[O-])c1)c1ccccc1	128%	95%	-31%	30	12%	18*
Cc1cccc(OCC(=O)NCC(C)(C)N2CCOCC2)c1	?	1%	.	.	-2%	.
Cc1ccc(C(=O)Nc2nc(-c3ccc([N+](=O)[O-])cc3)cs2)o1	?	9%	8%	-7	-26%	9
CCCN(CCC)S(=O)(=O)c1ccc(C(=O)OCCN2C(=O)c3cccc4c(N5CCOCC5)ccc(c34)C2=O)cc1	?	?	6%	-5	2%	-4
O=C(Nc1ccc2oc(=O)ccc2c1)c1ccc(-c2cccc(Cl)c2)o1	?	10µM*	-2%	-4	22µM*	-2
COc1ccc(OCCn2cc(C=O)c3ccccc32)cc1	?	51%	9%	12	-18%	-3
SMILES	Pf growth 96h	Pf growth 48h	NS1 function inh	Shiga inhibitor	Sm TGR block	Cycloheximide cs
Cc1cccc(NC(=O)c2n[nH]c([N+](=O)[O-])c2Br)c1C	?	78%	.	67*	-1%	22*
CCN1C(=O)[C@H]2[C@@H](c3ccc(-c4ccc(F)cc4)cc3)N[C@@](CC(C)C)(C(=O)OC)[C@H]2C1=O	5.2µM*	10µM*	.	.	-13%	.
Cc1ccc(NC(=O)Cc2nnc(SCC(=O)c3ccc(Br)cc3)n2C)cc1Cl	29%	.	5%	-7	2%	1
O=[N+]([O-])c1cc2c(c(CSc3nnc(Nc4ccccc4)s3)c1)OCOC2	.	-30%	9%	-12	-16%	-2
NS(=O)(=O)c1cccc(NC(=O)c2ccc3nc[nH]c3c2)c1	?	7%	2%	-4	8%	-2
O=C(c1ccc(CSc2nc3ccncc3[nH]2)cc1)N1CCCCCC1	-19%	-28%	2%	39	0%	18*
COc1cccc(C2CC(c3c(Cl)cccc3Cl)n3nc(N)nc3N2)c1 (stereo unspecified)	13µM*	?	-2%	-8	4%	-2
COc1ccc(-c2nnc(SCCOc3cccc(C)c3)n2N)cc1	.	-3%	-5%	-5	0%	2
COC(=O)c1cccc(NC(=O)Nc2ccccc2OC)c1	33%	70%	-8%	43*	11%	23*
COCCCn1c(SCc2cccc(Cl)c2)nc2c(sc3ccccc32)c1=O	.	.	.	.	-2%	.
COc1ccc(Br)cc1CNc1ccc2[nH]c(=O)[nH]c2c1	?	-2%	9%	-10	?	1
Cc1ccccc1C(=O)NCC(=O)OC(C)C(=O)NC(C)CCc1ccccc1 (stereo unspecified)	12µM*	?	.	.	2%	.
COC1=C(c2ccccc2)C(=O)c2ccccc2C1=O	1.2µM*	1.5µM*	-59%	12	-32%	-2
CCN(CC)c1ccc(NC(=O)CN2CCN(S(=O)(=O)c3ccc(C(C)C)cc3)CC2)cc1	.	.	.	.	-8%	.
CCOC(=O)CSc1nnc(CNC(=O)c2ccc(S(=O)(=O)N3CCCCC3)cc2)n1C	33%	-5%	-13%	-7	2%	1
CCCc1cc(=O)[nH]c(SCC(=O)NCC2COc3ccccc3O2)n1 (stereo unspecified)	4%	3%	.	.	3%	.
CCOC(=O)c1c(C)n(-c2ccc(C)cc2)c2ccc(O)c(CN(C)C)c12	32%	10µM*	0%	-6	.	-6
COc1ccc(C)cc1N=Nc1ccc(O)c2ncccc12	?	2.6µM*	.	33	0%	-2
CCc1ccc(OCC(=O)Nc2ncn[nH]2)cc1	305%	117%	.	58*	6%	25*
COc1ccc(/C=C2\SC(=N)N(c3nccs3)C2=O)cc1OC	?	?	-11%	-1	4%	14*
CCOCCCNC(=O)c1ccc2nc(-c3ccc(OC)c(OC)c3)c(-c3ccc(OC)c(OC)c3)nc2c1	14%	3.7µM*	-3%	3	10%	-2
COc1ccc(Cn2c(CO)cnc2SCC(=O)NCc2ccco2)cc1	.	.	.	.	0%	.
NC(=S)NNC(=O)C12CC3CC(CC(C3)C1)C2	7%	13%	3%	10	8%	-1
